TDP1 cell CPT: DT40-hTDP1 cell growth loss with CPT; chicken DT40 Tdp1-/-;hTDP1 cells + 20 nM CPT, ATP luminescence, 48 h; Potency, µM (titrated, usually from 46.2 µM), inactives show at the highest dose activity change, negative = growth inhibition, most hits filed as inhibitors; 420,000 compounds, 12% hits; AID 686979; further: potency means the concentration at half of the fitted maximal effect; on the % scale 0 is the no-effect control and ±100 the full control effect; nearly all actives have a fitted effect of over 55% in size
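Cell growth measured by CellTiter-Glo luminescence after a minimum 48 h, 37 C compound exposure with 20 nM CPT in Tdp1-knockout DT40 cells stably expressing hTDP1, seeded 400/well; qHTS titration format.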
DT40 TDP1 no CPT: qHTS for Inhibitors of human tyrosyl-DNA phosphodiesterase 1 (TDP1): qHTS in cells in absence of CPT. 420,000 compounds, 15% hits. DT40 Tdp1-/- hTDP1 cells, no CPT, ATP luminescence, 48 h. Potency, µM (highest dose often 46.2 µM), inactives show at the highest dose activity change, negative = growth inhibition, usual class: inhibitors; further: potency means the concentration at half of the fitted maximal effect; on the % scale 0 is the no-effect control and ±100 the full control effect; nearly all actives have a fitted effect of over 55% in size
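Readout: luminescence from CellTiter-Glo after 30 min in the dark at RT. Cells: DT40 Tdp1-/- with stable hTDP1, 400/well. Exposure: compounds alone, ≥48 hr, 37 °C.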
D3 ag: activates the human D3 dopamine receptor; P35462; D3R DiscoveRx beta-arrestin cells, luminescence, 90 min; max activation, %; 410,000 compounds, 0.58% hits; in the data active means max activation above about 30%; further: 0% is about no effect
Target sequence (P35462 whole entry, looked up): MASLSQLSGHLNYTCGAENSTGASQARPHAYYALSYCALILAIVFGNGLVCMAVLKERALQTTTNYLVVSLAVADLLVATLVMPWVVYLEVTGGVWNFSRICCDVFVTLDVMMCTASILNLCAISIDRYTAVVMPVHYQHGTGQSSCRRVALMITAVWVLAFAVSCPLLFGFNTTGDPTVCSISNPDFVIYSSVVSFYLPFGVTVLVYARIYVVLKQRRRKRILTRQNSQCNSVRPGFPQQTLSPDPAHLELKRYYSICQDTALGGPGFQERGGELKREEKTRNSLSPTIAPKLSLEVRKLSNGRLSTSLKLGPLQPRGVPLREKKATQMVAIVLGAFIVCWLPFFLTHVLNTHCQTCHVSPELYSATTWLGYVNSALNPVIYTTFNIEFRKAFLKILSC
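Agonist-mode cell screen: cells plated at 1500/well and incubated overnight at 37 °C, then exposed to library compounds for 90 min at 37 °C. Detection reagent was added for 30–60 min at room temperature, and luminescence was read.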
IL-1B inflam inh: inflammasome signaling inhibition, IL-1 beta readout. activity change, % at 57.5 µM. AID 743279. 360,000 compounds, 4.7% hits. THP-1 LPS/ATP IL-1B secretion, AlphaLISA, 16 h; stronger effect = lower value; in the data active means activity change below about -50%; inconclusive means mostly about -30% to -49%; further: on the % scale 0 is the no-effect control and ±100 the full control effect
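THP-1 cells pretreated 1 hr with compounds (up to 57.5 uM final), then stimulated with LPS (250 ng/mL final) plus ATP (1.25 mM final); secreted IL-1B measured by AlphaLISA after 16 hr, decreased signal indicating inhibition.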
ClpP mod: qHTS Assay for Activators of ClpP; AID 651965, 2013; purified B. subtilis ClpP, FRET peptide cleavage, 20 min; Potency, µM (titrated, usually from 57.5 µM), for the others: at the highest dose activity change, negative = active; 340,000 compounds, 1.9% hits; active means well fitted falling curve with a large enough effect; inconclusive means small, poorly fitted or top-dose-only effect; inactive means no such curve, though single readings can be large or run the other way; further: potency means the concentration at half of the fitted maximal effect; the source files actives as falling curves though it sought activators and does not explain the sign; nearly all actives have a fitted effect of over 65% in size
Target sequence (P80244 whole entry, looked up): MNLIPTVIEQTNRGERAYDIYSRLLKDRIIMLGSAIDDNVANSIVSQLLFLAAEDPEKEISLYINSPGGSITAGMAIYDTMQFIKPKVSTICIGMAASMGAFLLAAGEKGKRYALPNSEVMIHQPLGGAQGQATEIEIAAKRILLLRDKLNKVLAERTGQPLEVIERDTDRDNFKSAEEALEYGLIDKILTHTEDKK
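ClpP 10 microg/mL final, pH 8 Tris/KCl buffer with BSA, glycerol, Tween-20; compound pinned in; FRET-FV substrate; RT 20 min; Ex320/Em430; ΔFRET vs ADEP 5.8 microM, DMSO, no enzyme.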
D3 antag: D3 dopamine receptor (human) antagonism; AID 652054; P35462; max response, negative = inhibition, %; D3R cells, DiscoveRx beta-arrestin luminescence, antagonist mode; stronger effect = lower value; 360,000 compounds, 2.5% hits; in the data active means max response below about -50%; inconclusive means no clear call, values can overlap the other calls; further: on the % scale 0 is the no-effect control and ±100 the full control effect
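Cells plated overnight at 1500 cells/well, then exposed to library compounds with dopamine controls for 90 minutes at 37 degrees C. DiscoveRx reagent added for 30–60 minutes at room temperature; luminescence read, quantitative HTS format.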
Starred values were filed as active, the others as inactive; ? = inconclusive; . = not tested or not shown; [ ] = remark or other dose. In the library only some 21% were active in any assay of this set; here they are far more common. Unless noted, the call rests on the fitted dose curve; in most records, active means well fitted inhibition curve with a large enough effect; inconclusive means small, poorly fitted or top-dose-only effect; inactive means flat fitted curve, though single readings scatter.

SMILES | TDP1 cell CPT | DT40 TDP1 no CPT | D3 ag | IL-1B inflam inh | ClpP mod | D3 antag
CCc1c(C)sc(NC(=O)c2cc3nc(-c4ccc(OC)cc4)cc(C(F)(F)F)n3n2)c1C(=O)OC | 5.0% | -3.4% | -15.4 | . | -9.1% | .
COc1ccc(CCNC(=O)c2ccc3c(Cl)c4c(nc3c2)CCCC4)c(OC)c1 | 16.4µM* | 18.4µM* | 5.3 | . | -7.4% | .
CCN(c1ccccc1)S(=O)(=O)c1ccc(F)c(C(=O)O)c1 | -9.5% | -11.2% | 5.6 | 14.4 | 0.1% | 20.6
O=C(C1CC=CCC1)N1CCC(CO)(Cc2ccc(Cl)cc2)CC1 (configuration not stated) | ? | ? | 0.3 | ? | -0.4% | -2.6
COc1cccc(C2=NOC(C(=O)NCc3ccc(F)cc3)C2)c1 (configuration not stated) | 11.6µM* | 18.4µM* | -10.6 | 0.0 | -2.1% | -28.7
COc1ccc(OC)c(NC(=O)CSc2nnc(-c3ccco3)n2-c2ccccc2)c1 | 20.6µM* | ? | -7.4 | -1.0 | -0.5% | 11.7
CCOc1cc(CNc2ccc(N(C)C)cc2)cc(Br)c1OCC(=O)NC(C)(C)C | 18.4µM* | 20.6µM* | -5.0 | -11.2 | -16.2% | 13.5
Cc1ccc(CN2CCN(Cc3cnc(C)s3)CC2CCO)cc1 (configuration not stated) | 14.5% | -13.3% | -14.8 | 19.6 | . | -59.7*
N#CCCn1c(=O)c(-c2cccs2)nc2cnc(Oc3ccccc3)nc21 | -11.3% | ? | . | . | . | .
CCC(CO)Oc1cc(NCc2ccncc2)c2ncn(C(C)C)c2c1 (configuration not stated) | ? | -6.1% | 56.1* | -3.6 | 0.5% | 0.8
COc1ccc(C)cc1Nc1n[n+](-c2ccccc2)c(-c2ccc(SC)cc2)s1 | 18.4µM* | 14.6µM* | 0.7 | 8.2 | 2.2% | -2.8
Cn1c(SCc2ccccc2)nc(N)c(N=O)c1=O | ? | 14.6µM* | 6.1 | ? | -3.3% | 2.9
CN1CCN(C2Cc3cc(Cl)ccc3Sc3cc(F)ccc32)CC1 (configuration not stated) | ? | ? | -54.2 | -94.1* | -0.2% | -93.5*
CCOC(=O)C(CC)Sc1nc2c(c(=O)[nH]c(=O)n2C)n1C/C=C(/C)Cl (configuration not stated) | 7.31µM* | 13µM* | 2.0 | 0.0 | 3.6% | 7.7
CCCCN(C)C(=O)CN1C(=O)c2cccnc2Oc2ccc(Cl)cc21 | -27.1% | ? | 7.3 | . | 0.2% | .
Cc1ccc(OCC(=O)Nc2ccc3c(c2)nc(CCN2CCN(c4ccccn4)CC2)n3C)cc1 | 23.1µM* | 20.6µM* | 7.1 | 47.8 | -3.8% | -3.4
CCC(C)n1ncn(-c2ccc(N3CCN(c4ccc(OC[C@H]5CO[C@](Cn6cncn6)(c6ccc(Cl)cc6Cl)O5)cc4)CC3)cc2)c1=O (some centres not stated) | -13.8% | -26.6% | 6.5 | . | . | .
O=C(CSc1ccc(-c2cccnc2)nn1)Nc1ccccc1F | ? | -21.6% | -2.7 | -8.1 | -4.4% | -3.9
COc1ccc(/C=C/c2nc3ccccc3c(=O)n2-c2cccc(C(F)(F)F)c2)cc1 | 5.8µM* | 11.6µM* | -4.6 | . | 2.8% | .
COc1ccc2c(c1)CC(C(=O)NCCCN1CCN(c3ccc(F)cc3)CC1)CO2 (configuration not stated) | 20.6µM* | 25.9µM* | -16.2 | . | -1.6% | .
COc1cccc(N2CCN(C3CC(=O)N(c4ccc(F)c(Cl)c4)C3=O)CC2)c1 (configuration not stated) | -25.1% | -15.6% | 1.1 | 33.7 | -0.1% | -0.4
CS(=O)(=O)c1ccc2nc(NC(=O)Nc3cccc(Cl)c3)sc2c1 | 16.4µM* | 23.1µM* | 15.0 | -81.0* | ? | 26.6
O=C(CSc1nnc2ccc(-c3ccccn3)nn12)N1CCCC1 | -0.1% | 21.4% | 1.9 | 0.0 | -1.3% | 5.8
CCOc1ccc(-c2cccc(NS(=O)(=O)c3c(C)cc(C)cc3C)c2)nn1 | ? | 23.1µM* | 5.0 | . | 0.1% | .
COC(=O)[C@@]12C[C@@H](CC(=O)N3CCOCC3)C(=O)N(Cc3ccco3)C1=CCC(C)(C)C2 | -4.8% | -2.4% | 8.9 | -12.4 | 3.7% | 14.0
SMILES | TDP1 cell CPT | DT40 TDP1 no CPT | D3 ag | IL-1B inflam inh | ClpP mod | D3 antag
COc1ccc(NC(=O)CC2C(=O)N(c3ccc(Cl)cc3)C(=S)N2CCc2ccncc2)cc1 (configuration not stated) | ? | ? | -6.5 | -2.3 | 1.2% | -5.0
COc1ccc(Br)c(C(=O)N2CCN(S(=O)(=O)/C=C/c3ccccc3)CC2)c1 | -25.9% | -20.7% | 2.4 | -15.1 | 28.2µM* | -24.2
COc1ccc(NC(=O)CN(C)CC(=O)N2CCCCCC2)cc1 | -0.6% | -6.0% | 1.3 | 10.0 | -4.9% | -64.8*
CCCCCNc1nc(-c2ccccc2)nc(-n2ccnc2)n1 | ? | ? | -1.2 | -13.8 | 25.1µM* | -15.4
CC1=C(C(=O)Nc2ccc(C)cc2C)C(c2cccs2)n2nc(SCc3ccc(Cl)cc3)nc2N1 (configuration not stated) | 10.3µM* | 11.6µM* | 6.9 | . | 0.6% | .
CC#CCOC(=O)c1c(C)nc2sc3c(c2c1N)CCC(O)C3 (configuration not stated) | ? | 9.2µM* | 14.7 | -9.4 | -9.3% | 0.0
O=c1c2ccccc2nc(/C=C/c2ccc(Cl)cc2)n1CCO | 20.6µM* | ? | 3.4 | -73.5* | 31.6µM* | -17.6
C/C=C/CSc1nc2c(c(=O)[nH]c(=O)n2C)n1CCC | -3.1% | ? | 6.3 | -12.4 | -1.1% | 20.4
CS(=O)(=O)N(CC(=O)N/N=C/c1ccccc1C(=O)O)c1cccc(Cl)c1Cl | -14.5% | 0.1% | -3.6 | 17.6 | . | 0.0
COc1ccccc1Nc1nnc(SCC(=O)Nc2nc(-c3ccc(F)cc3)cs2)s1 | 14.6µM* | 13µM* | -1.6 | 93.1 | 0.7% | -12.2
CCC1(C2CCN(C(=O)c3ccc(C)cc3C)CC2)NC(=O)N(CCc2scnc2C)C1=O (configuration not stated) | -4.6%[9.04 µM] | -19.4% | . | . | . | .
COc1ccccc1NC(=O)CSc1n[nH]c(-c2ccccn2)n1 | ? | 14.6µM* | 2.3 | 108.0 | -3.3% | 7.1
CCCCNC(=O)c1nc(C2CCN(S(=O)(=O)c3c(OC)cccc3OC)CC2)oc1-c1ccccc1 | 11.6µM* | 9.2µM* | -23.4 | -18.7 | ? | -24.9
Cn1c(=O)cc(SCC(=O)Nc2cccnc2)c2ccccc21 | ? | ? | -5.3 | 38.2 | ? | 23.5
CCOc1ccc(C(=O)/C=C/c2cn(CC(O)CN3CCc4ccccc43)c3ccccc23)cc1 (configuration not stated) | 7.31µM* | 8.2µM* | -5.7 | . | -0.3% | .
